Measured values: PubChem BioAssay (Tox21)
Unmarked numbers belong to inactive results. Inconclusive results are not listed. Entries that show only a call come without a potency. Calls of active or inactive are those of the source. Unless noted, the call rests on the fitted dose curve; in most records, active means well fitted curve in the direction sought with a large enough effect in the repeat runs; inconclusive means weak or mixed curves; inactive means no such curve, though single readings can be large; an effect the other way counts as inactive or inconclusive.

Experiments:
[1] = A CellTox Green Cytotoxicity Assay to monitor cytotoxicity in HepG2 cells - 8 hour (AID 1224890); further: nearly all actives have a fitted effect of over 45% in size; further: potency means the concentration at half of the fitted maximal effect
Procedure, shortened: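 Fluorescent DNA-binding dye, 600 HepG2 cells/well, 5 h preincubation then compound in DMSO; same plates read at 0–40 h, 37 C.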

[2] = qHTS assay to identify small molecule antagonists of the estrogen receptor alpha (ER-alpha) signaling pathway using the BG1 cell line in the presence of 0.1 nM 17-beta-estradiol - cell viability counter screen (AID 1259241); further: nearly all actives have a fitted effect of over 40% in size; further: potency means the concentration at half of the fitted maximal effect
Procedure, shortened: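 CellTiter-Fluor read (30 min, 37C) on ER-alpha/ERE-luc VM7Luc4E2 cells; 22 hr compound treatment; agonist 0.1 nM E2 final; same-well multiplex.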

[3] = qHTS assay to identify small molecule antagonists of the androgen receptor (AR) signaling pathway using the MDA cell line in the presence of 0.5 nM R1881 - cell viability counter screen (AID 1259242); further: nearly all actives have a fitted effect of over 45% in size
Procedure, shortened: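 Human breast carcinoma MDA-kb2 cells, cultured without CO2, receive compounds alongside 0.5 nM (final) R1881 agonist. After 16 hr at 37C, viability is taken as live-cell protease signal.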

[4] = qHTS assay to identify small molecule phospholipidosis (PLD) inducers (AID 1259344; active means well fitted curve in the direction sought with a large enough effect; an effect the other way counts as inactive or inconclusive)
Procedure, shortened: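 Phospholipid accumulation was scored by imaging: fixed, Hoechst-counterstained HepG2 cells stained with LipidTOX Red after 24 h compound exposure at 37 C. Read-outs were pit count and pit intensity per well or per cell, with amiodarone and DMSO controls.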

[5] = qHTS assay to identify small molecule HDAC inhibitors (AID 1259364); further: potency means the concentration at half of the fitted maximal effect;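 further: wild-type HCT-116 cells with endogenous class I/II HDAC activity; nearly all actives have a fitted effect of over 45% in size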; on activity change, negative = inhibition: top concentration of the series differs between compounds
Procedure, shortened: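 After a 2 hr compound incubation (37C, 5% CO2), HCT-116 cells seeded at 1,500/well the day before received HDAC-Glo reagent; signal read as luminescence after 30 min at room temperature.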

[6] = qHTS assay to identify small molecule agonists of the sonic hedgehog signaling (Shh) pathway - cell viability counter screen (AID 1259366); further: nearly all actives have a fitted effect of over 50% in size
Procedure, shortened: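 Fluorescence from CellTiter-Fluor reports live cells in this counter screen. NIH/3T3-derived Gli1-Luc reporter cells receive test compounds for 24hr at 37C; reagent goes in at 23hr.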

[7] = qHTS assay to identify small molecule antagonists of the sonic hedgehog signaling (Shh) pathway - cell viability counter screen (AID 1259367); further: nearly all actives have a fitted effect of over 55% in size; further: potency means the concentration at half of the fitted maximal effect
Procedure, shortened: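 Viability was read by CellTiter-Fluor fluorescence in the same wells, reagent added 23 hr into compound treatment and incubated 1 hr at 37C. The 3T3 Gli1-Luc reporter cells (2,000/well) received conditioned medium after compound and ran 24 hr.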

[8] = qHTS assay to identify small molecule HDAC inhibitors - cell viability counter screen (AID 1259365); further: series mostly up to about 92 µM; nearly all actives have a fitted effect of over 50% in size
Procedure, shortened: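 To flag cytotoxic hits, 1,500 wild-type HCT-116 cells per well, plated the day before, receive test compounds for 2hr at 37 C before CellTiter-Glo reagent and a luminescence read.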

With `CC(=O)N[C@@H](CC(C)C)C(=O)O` the Potency [1] was “inactive”, the Potency [2] was “inactive” and the outcome [3] was “inactive”. The outcome [4] was “inactive”, the Potency [5] was “inactive” and the Potency [6] was “inactive”. For the same compound, the Potency [7] was “inactive”.

With `O=S(=O)(O)C(F)(F)F` the Potency [1] was “inactive”, the Potency [2] was “inactive” and the outcome [3] was “inactive”. For the same compound, the Potency [5] was “inactive”, the outcome [8] was “inactive” and the Potency [6] was “inactive”. For the same compound, the Potency [7] was “inactive”.

With `O=C(O[C@@H](C(=O)O)[C@@H](OC(=O)c1ccccc1)C(=O)O)c1ccccc1` the Potency [1] was “inactive”, the Potency [2] was “inactive” and the outcome [3] was “inactive”. For the same compound, the Potency [5] was “inactive”, the outcome [8] was “inactive” and the Potency [6] was “inactive”.

For `CC(C)(C)c1ccc(OC(=O)c2ccccc2O)cc1`, the Potency [1] was “inactive”, the Potency [2] was “inactive” and the outcome [3] was “inactive”. The Potency [5] was 27.3 µM (active), the outcome [8] was “inactive” and the Potency [6] was “inactive”. For the same compound, the Potency [7] was “inactive”.

With `COc1ccc2nc(NC(=O)Nc3ccccc3)sc2c1` the Potency [1] was “inactive”, the Potency [2] was “inactive” and the outcome [3] was “inactive”. For the same compound, the outcome [4] was “inactive”, the Potency [5] was 3.35 µM (active) and the outcome [8] was “inactive”. The Potency [6] was “inactive” and the Potency [7] was “inactive”.

With `CC(C)S` the Potency [1] was “inactive”, the Potency [2] was “inactive” and the outcome [3] was “inactive”. The Potency [5] was “inactive”, the outcome [8] was “inactive” and the Potency [6] was “inactive”.

With `CN(CC1(C)CCCO1)S(=O)(=O)c1ccc(Cl)c(S(N)(=O)=O)c1` (configuration not stated) the Potency [1] was “inactive”, the Potency [2] was “inactive” and the outcome [3] was “inactive”. The Potency [5] was “inactive”, the outcome [8] was “inactive” and the Potency [6] was “inactive”. The Potency [7] was “inactive”.

In the case of `CCN(CC)C(=O)N(CC)CC`, the Potency [1] is reported as “inactive”, the Potency [2] is reported as “inactive” and the outcome [3] is reported as “inactive”. For the same compound, the Potency [5] was “inactive”, the outcome [8] was “inactive” and the Potency [6] was “inactive”.

In the case of `CC1(C)S[C@@H]2[C@H](NC(=O)C(C(=O)O)c3ccccc3)C(=O)N2[C@H]1C(=O)O` (some centres not stated), the Potency [1] is reported as “inactive”, the Potency [2] is reported as “inactive” and the outcome [3] is reported as “inactive”. For the same compound, the outcome [4] was “inactive”, the Potency [5] was “inactive” and the outcome [8] was “inactive”. The Potency [6] was “inactive” and the Potency [7] was “inactive”.

For `NNS(=O)(=O)c1ccc(Oc2ccc(S(=O)(=O)NN)cc2)cc1`, the Potency [1] was “inactive”, the Potency [2] was “inactive” and the outcome [3] was “inactive”. The Potency [5] was “inactive”, the outcome [8] was “inactive” and the Potency [6] was “inactive”. The Potency [7] was “inactive”.

For `O=C1N(c2ccccc2)c2ccccc2C1(Cc1ccncc1)Cc1ccncc1`, the Potency [1] was “inactive”, the Potency [2] was “inactive” and the outcome [3] was “inactive”. The outcome [4] was “inactive”, the Potency [5] was “inactive” and the Potency [6] was “inactive”. For the same compound, the Potency [7] was “inactive”.

For `CC(=O)Oc1cc(C(C)C)c(OCCN(C)C)cc1C`, the Potency [1] was “inactive”, the Potency [2] was “inactive” and the outcome [3] was “inactive”. For the same compound, the outcome [4] was “inactive”, the Potency [5] was “inactive” and the outcome [8] was “inactive”. For the same compound, the Potency [6] was “inactive” and the Potency [7] was “inactive”.

With `O=C1Nc2ccc([N+](=O)[O-])cc2C1=O` the Potency [1] was “inactive”, the Potency [2] was “inactive” and the outcome [3] was “inactive”. The Potency [5] was “inactive”, the outcome [8] was “inactive” and the Potency [6] was “inactive”. The Potency [7] was “inactive”.

In the case of `Cc1cc2c(s1)Nc1ccccc1N=C2N1CCN(C)CC1`, the Potency [1] is reported as “inactive”, the Potency [2] is reported as 13.3 µM (active) and the outcome [3] is reported as “inactive”. The outcome [4] was “inactive”, the Potency [5] was “inactive” and the outcome [8] was “inactive”. For the same compound, the Potency [7] was 5.31 µM (active).

Work on `NC(Cc1ccc(F)cc1)C(=O)O` (configuration not stated) yielded a cytotoxicity increase [1] of 1.46% [at 6.97 µM], an activity change, negative = cytotoxicity [2] of 0.956% [at 8.39 µM] and a viability change, negative = cytotoxic [3] of 3.8% [at 8.39 µM]. The activity change, negative = inhibition [5] was -2.41% [at 8.39 µM], the activity change, negative = cytotoxicity [8] was 4.97% [at 8.39 µM] and the viability change, negative = cytotoxic [6] was -12.8% [at 8.39 µM].

With `C1CCOC1` the Potency [1] was “inactive”, the Potency [2] was “inactive” and the outcome [3] was “inactive”. The Potency [5] was “inactive”, the outcome [8] was “inactive” and the Potency [6] was “inactive”. For the same compound, the Potency [7] was “inactive”.

With `CCCC1CCC(=O)O1` (configuration not stated) the Potency [1] was “inactive”, the Potency [2] was “inactive” and the outcome [3] was “inactive”. The Potency [5] was “inactive”, the outcome [8] was “inactive” and the Potency [6] was “inactive”.

For `ICCc1ccccc1`, the Potency [1] was “inactive”, the Potency [2] was “inactive” and the outcome [3] was “inactive”. For the same compound, the Potency [5] was “inactive”.

In the case of `CC1(C)C(=O)N(Cl)C(=O)N1Br`, the Potency [1] is reported as “inactive”, the Potency [2] is reported as “inactive” and the outcome [3] is reported as “inactive”. For the same compound, the Potency [5] was “inactive”, the outcome [8] was “inactive” and the Potency [6] was “inactive”. For the same compound, the Potency [7] was “inactive”.

For `COc1cc(Cl)ccc1Cl`, the Potency [1] was “inactive”, the Potency [2] was “inactive” and the outcome [3] was “inactive”. The Potency [5] was “inactive”, the outcome [8] was “inactive” and the Potency [6] was “inactive”. The Potency [7] was “inactive”.

For `O=C(O)CN(CCN(CC(=O)O)CC(=O)O)CCN(CC(=O)O)CC(=O)O`, the cytotoxicity increase [1] was 26.9% [at 15.8 µM], the activity change, negative = cytotoxicity [2] was -1.86% [at 19 µM] and the viability change, negative = cytotoxic [3] was 3.41% [at 19 µM]. For the same compound, the outcome [4] was “inactive”, the activity change, negative = inhibition [5] was 3.25% [at 19 µM] and the viability change, negative = cytotoxic [6] was -18.4% [at 19 µM]. The viability change, negative = cytotoxic [7] was -7.04% [at 19 µM].

For `Cc1c(N)cccc1N`, the Potency [1] was “inactive”, the Potency [2] was “inactive” and the outcome [3] was “inactive”. The Potency [5] was “inactive”, the outcome [8] was “inactive” and the Potency [6] was “inactive”. The Potency [7] was “inactive”.

For `O=C(O)C(=O)Cc1c[nH]c2ccccc12`, the Potency [1] was “inactive”, the Potency [2] was “inactive” and the outcome [3] was “inactive”. For the same compound, the Potency [5] was “inactive”, the outcome [8] was “inactive” and the Potency [6] was “inactive”. For the same compound, the Potency [7] was “inactive”.

In the case of `CO[C@@]1(NC(=O)CSCC#N)C(=O)N2C(C(=O)O)=C(CSc3nnnn3C)CS[C@@H]21`, the Potency [1] is reported as “inactive”, the Potency [2] is reported as “inactive” and the outcome [3] is reported as “inactive”. For the same compound, the outcome [4] was “inactive”, the Potency [5] was “inactive” and the Potency [6] was “inactive”. For the same compound, the Potency [7] was “inactive”.

With `Cc1ccc(C=O)s1` the Potency [1] was 38.9 µM (active), the Potency [2] was “inactive” and the outcome [3] was “inactive”. The Potency [5] was “inactive”, the outcome [8] was “inactive” and the Potency [6] was “inactive”. The Potency [7] was “inactive”.

With `C=Cc1ccccc1` the Potency [1] was “inactive”, the Potency [2] was “inactive” and the outcome [3] was “inactive”. For the same compound, the outcome [4] was “inactive”, the Potency [5] was “inactive” and the Potency [6] was “inactive”. For the same compound, the Potency [7] was “inactive”.
